According to PubChem BioAssay AID1159580 (chemical genetic matrix, 2015):
Several values for one entry are separate records, joined by “and”; a condition that tells them apart may be missing. Equal entries are not always repeated. Screen size: about 5,500 compounds; about 2,000 (36%) were called active. About 18% were inconclusive and are not listed. Cut-off read from the data, not from the text of the source: active = normalized growth mostly below about 0.91 (no sharp cut-off); inconclusive = no clear call, values can overlap the other calls; inactive = mostly above about 0.92. Some of the results follow.

Test: chemical genetic growth profiling, strain panel (AID 1159580);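 note: tested at 20 µM; growth read once vehicle control cultures reached saturation at 30 °C; 1 = growth at the plate median or of vehicle wells; lower values mean less growth of the strain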
Conditions: S. cerevisiae deletion strains, growth OD

Measured: normalized growth

O=C1c2ccccc2C(=O)c2c1ccc(O)c2O
inactive: locus YDR195W, strain ref2 0.892
active: locus YAL021C, strain ccr4, hits give low values 0.213 | locus YAL026C, strain drs2, hits give low values 0.273 | locus YAL030W, strain snc1, hits give low values 0.578 | locus YBL061C, strain skt5, hits give low values 0.44 | locus YBR009C, strain hhf1, hits give low values 0.532 | locus YBR021W, strain FUR4, hits give low values 0.671 | locus YBR023C, strain chs3, hits give low values 0.38 | locus YBR171W, strain sec66, hits give low values 0.681 | locus YBR229C, strain ROT2, hits give low values 0.399 | locus YBR231C, strain swc5, hits give low values 0.3 | locus YBR279W, strain paf1, hits give low values 0.512 | locus YCL011C, strain gbp2, hits give low values 0.501 | locus YCL016C, strain dcc1, hits give low values 0.564 | locus YCL029C, strain bik1, hits give low values 0.342 | locus YCL061C, strain MRC1, hits give low values 0.608 | locus YCL069W, strain vba3, hits give low values 0.52 | locus YCR088W, strain abp1, hits give low values 0.679 | locus YDL005C, strain med2, hits give low values 0.663 | locus YDL035C, strain GPR1, hits give low values 0.231 | locus YDL040C, strain nat1, hits give low values 0.703 | locus YDL074C, strain BRE1, hits give low values 0.178 | locus YDL101C, strain DUN1, hits give low values 0.235 | locus YDL185W, strain tfp1, hits give low values 0.816 | locus YDL192W, strain arf1, hits give low values 0.301 | locus YDR001C, strain nth1, hits give low values 0.722 | locus YDR069C, strain doa4, hits give low values 0.401 | locus YDR101C, strain arx1, hits give low values 0.549 | locus YDR137W, strain rgp1, hits give low values 0.261 | locus YDR159W, strain sac3, hits give low values 0.722 | locus YDR162C, strain NBP2, hits give low values 0.0628 | locus YDR297W, strain sur2, hits give low values 0.559 | locus YDR318W, strain mcm21, hits give low values 0.34 | locus YDR334W, strain swr1, hits give low values 0.298 | locus YDR335W, strain msn5, hits give low values 0.56 | locus YDR388W, hits give low values 0.149 | locus YDR392W, strain spt3, hits give low values 0.321 | locus YDR502C, strain sam2, hits give low values 0.391 | locus YEL003W, strain gim4, hits give low values 0.504 | locus YEL037C, strain rad23, hits give low values 0.552 | locus YEL061C, strain CIN8 (second series), hits give low values 0.694 | locus YEL061C, strain CIN8, hits give low values 0.39 | locus YER015W, strain faa2, hits give low values 0.39 | locus YER016W, strain bim1, hits give low values 0.675 | locus YER110C, hits give low values 0.412 | locus YER111C, strain swi4, hits give low values 0.566 | locus YER155C, strain BEM2 (second series), hits give low values 0.441 | locus YER155C, strain BEM2, hits give low values 0.276 | locus YER167W, strain BCK2, hits give low values 0.245 | locus YFR010W, strain ubp6, hits give low values 0.557 | locus YGL078C, strain dbp3, hits give low values 0.872 | locus YGL086W, strain mad1, hits give low values 0.291 | locus YGL167C, strain pmr1, hits give low values 0.554 | locus YGL173C, strain kem1, hits give low values 0.248 | locus YGL227W, strain vid30, hits give low values 0.777 | locus YGL240W, strain doc1, hits give low values 0.442 | locus YGL248W, strain PDE1, hits give low values 0.21 | locus YGL253W, strain hxk2, hits give low values 0.295 | locus YGR078C, strain PAC10, hits give low values 0.182 | locus YGR135W, strain pre9, hits give low values 0.394 | locus YGR252W, strain gcn5, hits give low values 0.456 | locus YHR013C, strain ard1, hits give low values 0.427 | locus YHR027C, strain rpn1, hits give low values 0.349 | locus YHR030C, strain SLT2, hits give low values 0.613 | locus YHR079C, strain IRE1 (second series), hits give low values 0.434 | locus YHR079C, strain IRE1, hits give low values 0.67 | locus YHR094C, strain hxt1, hits give low values 0.417 | locus YHR129C, strain ARP1, hits give low values 0.216 | locus YHR142W, strain chs7, hits give low values 0.339 | locus YHR200W, strain rpn10, hits give low values 0.488 | locus YIL066C, strain RNR3, hits give low values 0.174 | locus YIL073C, strain SPO22, hits give low values 0.221 | locus YIL125W, strain kgd1, hits give low values 0.864 | locus YIR030C, strain dcg1, hits give low values 0.466 | locus YJL092W, strain hpr5, hits give low values 0.665 | locus YJL095W, strain BCK1 (second series), hits give low values 0.22 | locus YJL095W, strain BCK1, hits give low values 0.0992 and 0.647 | locus YJL115W, strain asf1, hits give low values 0.644 | locus YJL129C, strain trk1, hits give low values 0.33 | locus YJL134W, strain LCB3, hits give low values 0.309 | locus YJL154C, strain vps35, hits give low values 0.718 | locus YJL164C, strain tpk1, hits give low values 0.414 | locus YJL166W, strain qcr8, hits give low values 0.446 | locus YJL168C, strain set2, hits give low values 0.52 | locus YJL187C, strain SWE1 (second series), hits give low values 0.192
